Sampled rows, rich in hits. Any-hit rate of the full collection: about 7.9%.
SW480 rereplic – A quantitative high throughput screen for small molecules that induce DNA re-replication in SW480 colon adenocarcinoma cells; SW480 DNA re-replication, Hoechst DNA content imaging, 48 h; Potency, µM (top dose mostly 46.1 µM), inactives show at the highest dose re-replication activation, actives largely listed as activators; 1.8% of 340,000 active; AID 624297, 2012; note: % of control where 0% means no effect; nearly all actives have a fitted effect of over 55% in size
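Compounds, transferred as 23 nL by pin tool, were incubated with cells for 48 hr; DNA content per nucleus was then quantified by Hoechst staining and fluorescence plate imaging.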
KB-V1 cytotox – qHTS assay for MDR1-selective chemotherapeutics: Primary screen using the drug-selected MDR subline cells KB-V1; KB-V1 MDR cells viability, CellTiter-Glo, 72 h; AID 1347076, 2019; 3.4% of 400,000 active; Potency, µM (titrated, usually from 46.1 µM), hits mostly cytotoxic; note: % is set by controls: 0 for no effect and ±100 for the full control effect; nearly all actives have a fitted effect of over 60% in size
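KB-V1 MDR subline cells in DMEM (phenol-red free, 10% FBS) exposed to compounds in qHTS concentration series for 72 h at 37 degrees C. Viability read by CellTiter-Glo luminescence; concentration-effect curves fitted after normalization and correction.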
MCF10A rereplic – A quantitative high throughput screen for small molecules that induce DNA re-replication in MCF 10a normal breast cells. MCF 10A DNA re-replication, Hoechst nuclear intensity, 48 h. Potency, µM (highest dose often 46.1 µM), inactives show top-dose activity, positive = re-replication, usual class: activators. 2.9% of 350,000 active. AID 624296, 2012; note: % of control where 0% means no effect; nearly all actives have a fitted effect of over 50% in size
HT1080 IDH1KD tx – qHTS for induction of synthetic lethality in tumor cells producing 2HG: qHTS for the HT-1080-IDH1KD cell line; Potency, µM (highest dose often 46.1 µM), without a hit: at the highest dose activity, negative = toxicity, actives largely listed as cytotoxic; HT-1080 IDH1 knockdown viability, ATP luminescence, 48 h; 2% of 360,000 active;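 note: 0% = DMSO wells and -100% = cell-free medium wells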
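IDH1KD HT-1080 cells, 750/well, RPMI + 5% FBS; compound pinned after 2 h settling; 48 h, 37 °C; CellTiter-Glo luminescence; % activity normalised to DMSO and no-cell wells; curves fitted, classed by r2 and efficacy.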
HT1080NT lethal – qHTS for induction of synthetic lethality in tumor cells producing 2HG: qHTS for the HT-1080-NT fibrosarcoma cell line. HT-1080-NT fibrosarcoma viability, CellTiter-Glo ATP luminescence, 48 h. Potency, µM (doses to about 46.1 µM), for inactives: at the top dose activity, negative = less viability, usual class: cytotoxic. 1.6% of 360,000 active;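 note: NT is the 2HG producing partner of a matched IDH1 knockdown line; 0% = DMSO-treated cells and -100% = media-only wells without cells; nearly all actives have a fitted effect of over 55% in size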
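Viability of the 2HG-overproducing fibrosarcoma line after 48 hours of compound exposure at 37 degrees C was determined by luminescence with CellTiter-Glo, and concentration-effect curves were then fitted and categorized.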
KB-3-1 tox – qHTS assay for MDR1-selective chemotherapeutics: Primary screen using the parental adenocarcinoma cell KB-3-1. KB-3-1 viability, CellTiter-Glo ATP luminescence, 72 h. Potency, µM (top dose mostly 46.1 µM), hits mostly cytotoxic. 1.4% of 400,000 active. AID 1347075, 2019; note: % is set by controls: 0 for no effect and ±100 for the full control effect; nearly all actives have a fitted effect of over 60% in size
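Here the drug-naive KB-3-1 line serves as comparator for MDR sub-line selectivity; cells received compound titrations, 72 h at 37 °C, then CellTiter-Glo readout.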
Starred values were filed as active, the others as inactive; i = inactive; ? = inconclusive; nt = no result shown; [ ] = dose if it differs, or a comment. Calls come from the whole dose curve; as a rule, active = well fitted curve in the direction sought with a large enough effect; inconclusive = small, poorly fitted or top-dose-only effect, or another doubt; inactive = no such curve, though single readings can be large; an effect the other way counts as inactive or inconclusive. Potency is the fitted concentration of half-maximal effect.

SMILES	SW480 rereplic	KB-V1 cytotox	MCF10A rereplic	HT1080 IDH1KD tx	HT1080NT lethal	KB-3-1 tox
Cc1cn2c(=O)cc(COC(=O)COc3ccccc3C)nc2s1	nt	i	nt	nt	nt	i
Cc1cccc(C)c1OCC(=O)N/N=C/c1ccc2c(c1)OCO2	?	5.2µM*	5.8µM*	?	15µM*	?
CC(Oc1cc(-c2ccccc2)cc2ccccc12)C(=O)N1CCOCC1 (stereo not given)	6%	6.5µM*	16%	-3%	-1%	?
CC(C)c1ccc(S(=O)(=O)c2cnc(SCC(=O)Nc3cccc(C(F)(F)F)c3)nc2N)cc1	nt	i	nt	nt	nt	i
Cc1nnnn1/C(=C\c1ccccc1)C(=O)OCC(=O)NC1CCCCC1	23µM*	i	?	18µM*	?	i
Cc1ccc(-c2nc(N/N=C/c3ccncc3)c3ccccc3n2)cc1	4%	23µM*	3%	10µM*	11µM*	?
CC(=O)n1c(=O)c2ccccc2c(=O)n1-c1ccccc1	-4%	i	-15%	20%	14%	i
Cc1ccc2oc(C(=O)Nc3cccc(-c4nc5ccccc5s4)c3)c(C)c2c1	nt	i	nt	nt	nt	i
CCN(CC)CCN(C(=O)c1cc2ccccc2cc1OC)c1nc2ccc(F)cc2s1	?	i	12%	?	18µM*	i
Cc1ccc(Cl)cc1NC(=O)Cn1cc2c(n1)CCCCC2	nt	i	nt	nt	nt	i
O=C(CSc1ccc(-c2ccc(F)cc2)nn1)N1CCCCC1	6%	i	17%	?	?	i
O=C(Nc1cnc(N2CCC(N3CCCCC3)CC2)c(C(=O)O)c1)c1ccc(Br)cc1	nt	i	nt	nt	nt	i
Nc1c(Cl)ncnc1N/N=C/c1cccnc1	-57%	i	3.7µM*	0%	-2%	i
CCN1CCN(Cc2c(O)ccc3oc(C)c(C(=O)Nc4cccc(C(F)(F)F)c4)c23)CC1	nt	i	nt	nt	nt	i
FC(F)(F)c1cccc(N2CCN(Cc3nnc(-c4ccc5c(c4)OCO5)o3)CC2)c1	nt	i	nt	nt	nt	i
COc1ccc(-n2c(=O)c3sc4ccccc4c3n(CC(=O)NCc3ccccc3)c2=O)cc1	nt	i	nt	nt	nt	i
O=C(NNC1=Nc2cccc3cccc1c23)c1ccc(Br)cc1	18µM*	i	15µM*	-29%	0%	?
O=C1c2ccccc2C(=O)c2c1oc(C(F)(F)F)c2C(=O)c1ccccc1	4.1µM*	7.3µM*	4.6µM*	23µM*	?	4.6µM*
O=C1NC[C@@H](CCCCN2CCN(CCc3ccccc3)C(=O)C2=O)N(CCC2CCCCC2)C1=O	nt	i	nt	?	17%	i
COC(=O)N/N=C/c1cccc([N+](=O)[O-])c1	-2%	i	1%	18%	22%	i
O=C(NCc1ccc(Cl)cc1)NC1COc2ccccc2C1 (stereo not given)	nt	i	nt	nt	nt	i
CCc1ccc(Nc2cnn(-c3nc4ccccc4s3)c(=O)c2Cl)cc1	-4%	13µM*	8%	1%	-8%	i
Cc1ccc2cc(C)c(SCC(=O)Nc3ccc(S(=O)(=O)N4CCCC4)cc3)nc2c1	-13%	i	3%	-7%	4%	i
CO/N=C/c1ccc(N2CCN(C(=O)c3ccc(C)cc3)CC2)c([N+](=O)[O-])c1	1%	9.2µM*	19%	-11%	4%	?
COc1cc(C2Oc3nc(SC)nnc3-c3ccccc3N2C(C)=O)cc(Cl)c1OC (stereo not given)	nt	i	nt	nt	nt	i
SMILES	SW480 rereplic	KB-V1 cytotox	MCF10A rereplic	HT1080 IDH1KD tx	HT1080NT lethal	KB-3-1 tox
Cc1ccccc1OCCC(=O)N1CCN(S(=O)(=O)c2ccc(F)cc2)CC1	16%	nt	5%	-16%	-7%	nt
CCOc1ccc(CC(=O)N/N=C(\C)c2cccnc2)cc1OCC	2%	i	21µM*	-4%	-3%	i
CCOC(=O)c1noc2ncnc(Nc3cccc(OC)c3)c12	nt	i	nt	nt	nt	i
CCCC(=O)NNc1c2ccccc2nc2ccccc12	-9%	16µM*	-9%	9%	-1%	i
CCOc1ccc(Nc2nc(N)nc(CCl)n2)cc1	?	i	?	?	0.82µM*	13µM*
CCC(=O)N1CCc2cc(Br)cc(S(=O)(=O)CCC(=O)N(CC)Cc3ccccc3)c21	nt	i	nt	nt	nt	i
CCCC(=O)Nc1c2c(nc3ccccc13)N(c1ccccc1)CC2	?	i	?	26µM*	?	i
CCn1c(=O)c(C(=O)NNS(=O)(=O)c2ccc(C)cc2)c(O)c2ccccc21	3%	?	?	-7%	-3%	i
COc1ccc(N(C(=O)c2cccnc2)S(=O)(=O)c2ccc3c4c(cccc24)C(=O)N3C)cc1	-6%	16µM*	?	?	?	i
Cn1c(=O)oc2cc(S(=O)(=O)NC(Cc3ccccc3)C(=O)NCc3ccccc3Cl)ccc21 (stereo not given)	nt	i	nt	nt	nt	i
CN1CCN(c2cc3c(c4c2[nH]c2ccccc24)C(=O)CC(C)(C)C3)CC1	?	i	21µM*	-26%	-9%	?
COc1ccc(/C=C/C(=O)c2cc(F)ccc2OC(=O)c2ccccc2OC)cc1OC	?	3.3µM*	13µM*	1.3µM*	1µM*	5.2µM*
O=C(NCC(c1cccs1)N1CCOCC1)c1ccc(Br)o1 (stereo not given)	8.2µM*	?	?	16µM*	?	?
Cc1c(C(=O)OCC(C)C)[nH]c2c1C(=O)CC(c1cccs1)C2 (stereo not given)	3.7µM*	?	?	1.3µM*	1.6µM*	?
Cc1[nH]n(-c2ccccc2)c(=O)c1/C=N/N(C)c1ccccc1	?	15µM*	-63%	-4%	3%	i
CCCCC[C@@H](C)N1C[C@H](COCc2ccccc2)Oc2cc(N3CC[C@H](N(C)C)C3)ccc2S1(=O)=O	nt	?	nt	15µM*	21µM*	?
CC(=O)c1cc(-c2ccc(F)cc2)n(CCC(=O)NCc2ccccc2C)c1C	nt	i	nt	nt	nt	i
NC(=O)C1CCN(c2nccc(-c3ccc4c(c3)OCCCO4)n2)CC1	nt	i	nt	nt	nt	i
COc1ccc(N2CCN(CC(=O)c3ccc(Cl)cc3)CC2)cc1	-2%	?	18µM*	0%	0%	i
